# G9a block: blocks human histone lysine methyltransferase G9a; G9a H3K9 monomethylation, AlphaScreen, 2 h; Potency, µM (highest dose often 102 µM), hits mostly inhibitors; 350,000 compounds, 8.8% hits; further: nearly all actives have a fitted effect of over 75% in size
# Target sequence (Q96KQ7 913-1193 limits assumed): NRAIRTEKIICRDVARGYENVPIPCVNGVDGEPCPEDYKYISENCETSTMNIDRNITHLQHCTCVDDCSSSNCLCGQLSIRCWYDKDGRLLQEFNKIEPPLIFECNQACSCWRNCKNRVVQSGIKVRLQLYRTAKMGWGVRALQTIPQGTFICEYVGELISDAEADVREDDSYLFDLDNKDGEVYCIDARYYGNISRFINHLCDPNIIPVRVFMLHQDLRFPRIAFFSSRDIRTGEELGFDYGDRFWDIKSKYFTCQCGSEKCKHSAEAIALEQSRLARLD
#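 Step 1: enzyme (final 20 nM) with compound, 15 min RT. Step 2: substrate peptide 500 nM and SAM 20 uM, 2 h RT. Step 3: anti-H3K9me1 antibody and AlphaScreen beads, 10 min, then plate read.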
# HP1b chromo inh: HP1-beta chromodomain-methylated histone interaction inhibition. AlphaScreen HP1-beta / biotin-H3K9me3 peptide binding. Potency, µM (top dose mostly 114 µM), usual class: inhibitors. AID 540317. 390,000 compounds, 0.56% hits; further: nearly all actives have a fitted effect of over 70% in size
# Target sequence (P83916 whole entry, looked up): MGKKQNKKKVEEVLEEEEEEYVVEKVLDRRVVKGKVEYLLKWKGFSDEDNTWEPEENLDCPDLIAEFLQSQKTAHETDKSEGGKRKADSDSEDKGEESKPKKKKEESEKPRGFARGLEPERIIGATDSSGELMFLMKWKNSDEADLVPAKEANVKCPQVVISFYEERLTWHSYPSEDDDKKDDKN
#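 AlphaScreen: HP1-beta (50 nM) preformed 30 min with biotin-H3(1-18)K9me3 peptide (50 nM) in PBS pH 7.4, 0.01% Tween-20. Compound added for 30 min at RT, then streptavidin donor/nickel chelate acceptor beads (10 ug/mL) for 30 min.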
# PLK1 PBD inh: PLK1 (human) polo-box domain binding inhibition | Potency, µM, most hits filed as inhibitors | Plk1 PBD binding of FITC phosphopeptide, fluorescence polarization | 360,000 compounds, 2.8% hits; further: series mostly up to about 57 µM; nearly all actives have a fitted effect of over 65% in size
# BAZ2B inh: BAZ2B (human) inhibition; AlphaScreen BAZ2B-H3K14Ac peptide displacement; Potency, µM (highest dose often 114 µM), actives largely listed as inhibitors; 360,000 compounds, 4.4% hits; AID 504333; further: nearly all actives have a fitted effect of over 60% in size
#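 Compounds, titrated to a top concentration of 110 uM, were incubated 30 min at room temperature with preformed BAZ2B/acetyl-K14 H3 peptide complex (50 nM each). Proximity signal was measured by AlphaScreen after 20 min with beads.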
# PI5P4K alpha inh: inhibitors of human PI5P4K alpha; AID 652105; max response, %; PI5P4Kalpha enzyme, ADP-Glo luminescence, 60 min; active compounds read low; 330,000 compounds, 1.2% hits; active means max response of -50% or lower; inconclusive means between -30% and -50%; inactive means -30% or higher; further: value at the top dose of about 77 µM
#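 Controls without substrate or without enzyme flank wells where PI5P4Kalpha converts substrate using 5 microM ATP (final). Incubation lasts 60 minutes at room temperature; ADP formed is read by ADP-Glo luminescence.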
# JMJD2A Tudor inh: blocks the human JMJD2A Tudor domain. AlphaScreen JMJD2A-Tudor / H3K4me3 peptide binding. Potency, µM (series often up to 114 µM), hits mostly inhibitors. 390,000 compounds, 4.4% hits. AID 504339; further: nearly all actives have a fitted effect of over 50% in size
# A number is an active result; . = inactive; ? = inconclusive; / = not tested or not shown; [ ] = another dose, or the depositor's remark. The list is not random: actives were taken first. Their share in the collection is about 12%. Unless noted, the call rests on the fitted dose curve; in most records, active means well fitted curve in the direction sought with a large enough effect; inconclusive means small, poorly fitted or top-dose-only effect, or another doubt; inactive means no such curve, though single readings can be large; an effect the other way counts as inactive or inconclusive.
SMILES,G9a block,HP1b chromo inh,PLK1 PBD inh,BAZ2B inh,PI5P4K alpha inh,JMJD2A Tudor inh
Cc1ccc(-n2c([S-])c(C(=O)NC(C)c3ccccc3)[n+]3ccccc23)cc1 (stereo not drawn),40µM,.,.,.,.,.
COc1ccc(C(CC(=O)N2CCN(c3ccccc3)CC2)c2c(OC)cc(OC)c3c(-c4ccccc4)cc(=O)oc23)cc1 (stereo not drawn),?,/,/,40µM,/,/
CC(=O)N1CCC2(CC1)C(C#N)=C(N)Oc1c2sc2nc(C)cc(C)c12,11µM,.,.,.,/,.
CC(C)CCOCC(O)CCC(=O)NNC(=S)Nc1ccccc1 (stereo not drawn),28µM,.,.,.,.,.
COc1cccc(OC)c1NC(=O)c1ccc(-c2cc(Cl)ccc2Cl)o1,/,/,.,/,.,/
CCC1(c2ccc(Cl)cc2)NC(=S)N(c2ccc(C)cc2)N1 (stereo not drawn),28µM,.,.,.,.,79µM
CCOC(=O)C1CCN(C(=O)Cn2c(=O)c3cccn3c3cccnc32)CC1,.,.,.,.,.,.
CCN(CC)S(=O)(=O)c1cccc(NC(=O)c2ccc(C#N)cc2)c1,20µM,.,.,.,.,.
CC(=O)Nc1ccc(C)cc1-c1nc2ccccc2n(CC(=O)Nc2cc(Cl)ccc2C)c1=O,.,.,/,?,/,.
CCCCc1cc(=O)oc2c(CN(C)C)c(O)c(Cl)cc12,.[12.7 µM],.,.,.,/,15.8µM
CCC1CCCCN1C(=S)NC(=O)c1ccc(F)c(S(=O)(=O)N2CCOCC2)c1 (stereo not drawn),44.7µM,.,.,.,.,.
CC1CCc2c(sc(NC(=O)Cn3nc(C(F)(F)F)c4c3CCCCC4)c2C#N)C1 (stereo not drawn),?,.,26.7µM,.,/,.
CCCCC(=O)Nc1ccc(C(N)=O)cc1,.,.,.,.,/,.
Nc1nnc(SCC(=O)Nc2cc(S(=O)(=O)N3CCOCC3)ccc2N2CCCC2)s1,.,.,.,.,.,.
COc1ccc(CNC(=O)C2CCN(S(=O)(=O)N3CCC(C)CC3)CC2)c(OC)c1,.,.,.,.,.,.
COc1ccc(NC(=S)Nc2ccc3cn[nH]c3c2)cc1,?,.,?,.,.,.[11.4 µM]
Cc1ccc(CN2CCN(C(=O)c3ccco3)CC2)cc1,.,.,.,.,.,.
CCN(CC)C(=O)CSc1nc(C)cc(-c2cccs2)c1C#N,10µM,.,21.2µM,.,/,56.2µM
Cc1sc(NC(=O)/C=C/C(=O)O)c(C(N)=O)c1-c1ccc(C(C)(C)C)cc1,?,.,27µM,.,?,.
CCN(CC)c1cc(C)c2cc(NC(=O)c3ccccc3Cl)ccc2n1,.,.,/,.,/,.
O=C(O)CC(NS(=O)(=O)c1ccc(Br)s1)c1ccccc1 (stereo not drawn),.,.,/,.,/,.
Cc1cccc(CS(=O)(=O)c2cn(CC(=O)N3CCOCC3)c3ccccc23)c1,10µM,.,.,.,.,.
COc1ccc(F)c(CN2CCC(N3CCC(C(=O)N4CCOCC4)CC3)CC2)c1,.,.,.,.,.,.
C=CCc1cc(Cl)ccc1OCCn1ccnc1,7.1µM,?,.,50µM,.,20µM
COC(=O)c1cc2n3ccccc3c(C)c(-c3ccccc3)c-2c1C(=O)OC,44.7µM,?,.,44.7µM,.,?
SMILES,G9a block,HP1b chromo inh,PLK1 PBD inh,BAZ2B inh,PI5P4K alpha inh,JMJD2A Tudor inh
COc1ccc(OC)c(CNC(=O)CCCn2nc(C)c3c(C)n(-c4ccc(C)cc4)nc3c2=O)c1,.,.,/,.,/,.
Cc1[nH]n(-c2ccccc2)c(=O)c1C(C[N+](=O)[O-])c1ccc(Br)cc1 (stereo not drawn),39.8µM,.,26.7µM,?,.,?
O=C(Nc1ccccc1F)c1ccc2sc([C@@H]3O[C@H](CO)[C@H](O)[C@H](O)[C@H]3O)nc2c1,/,/,.,/,.,/
CC1CC(C)(C)NC(=S)N1CCC(=O)N1CCN(c2ccccc2)CC1 (stereo not drawn),40µM,.,?,.,.,.
COc1cc(OC)cc(C(=O)NC(=S)NCCc2ccccc2)c1,?,.,.,?,/,.
Cc1cccc(-c2n[nH]nc2C2=CC(=O)CC(C)(C)C2)c1,/,/,.,/,.,/
CCSC1(SCC)N=C(N)C2(C#N)C(c3ccc(OC)c(OC)c3OC)C12C#N (stereo not drawn),?,.,13µM,.,.,.
CCCNC(=O)Cn1sc2nc(C)cc(C)c2c1=O,/,?,1.68µM,50.1µM,-83.4,3.16µM
CCN(CC)S(=O)(=O)c1ccc(N2CCCC2)c(NC(=O)CSCc2c(C)noc2C)c1,/,/,.,/,.,/
O=C(CN1C(=O)/C(=C/c2ccco2)SC1=S)NC1CCS(=O)(=O)C1 (stereo not drawn),40µM,.,30µM,?,.,?
Cc1ccc(CNC(=O)CCn2cnc3ccccc3c2=O)cc1,.,.,/,.,/,.
N#CC1(c2ccccc2)CCC(NCCc2ccccc2)CC1 (stereo not drawn),25µM,.,.,56µM,.,50µM
Cc1ccc(-n2[nH]c(C)c(/C=N/c3cccc(C)n3)c2=O)cc1,50µM,.,.,.,.,.[11.4 µM]
O=c1[nH]n2c(=O)c3c([nH]c2c1N=Nc1cccc(Cl)c1)CCCC3,?,.,?,?,.,?
O=C(O)CCc1ccc(-c2cccs2)n1CC1CCCO1 (stereo not drawn),18µM,.,.,.,.,?
CSc1c[n+]2c(n1C)CCC2,?,.,.,.,/,32µM
Cc1ccc(-c2nn(-c3ccccc3)cc2C=C2SC(=S)N(CCS(=O)(=O)O)C2=O)cc1,/,/,11µM,/,-89,/
CCOC(=O)c1cc(S(=O)(=O)N2CCN(c3ccccc3OC)CC2)[nH]n1,28µM,.,/,.,/,.
Cc1cccc(Nc2nc(N)c([N+](=O)[O-])c(N3CC(C)CC(C)C3)n2)c1 (stereo not drawn),?,?,.,?,.,?
COCCN(CCOC)C(=O)c1ccc(SCc2ccc(C)cc2)c([N+](=O)[O-])c1,56µM,.,.,?,.,.
Cc1nc2cc3c(=O)n(C)cnc3cc2n1Cc1ccccc1,/,/,.,/,?,/
CCN(CC)S(=O)(=O)c1ccc(NCC2COc3ccccc3O2)c([N+](=O)[O-])c1 (stereo not drawn),?,?,.,?,.,?
CN1CCN(C(=S)Nc2cccc(S(=O)(=O)N(C)C)c2)CC1,.,.,?,.,.,.
COc1cccc(CNC(=O)c2ccc3c(c2)nc2n3CCC(C)C2)c1OC (stereo not drawn),.,.,/,.,/,.
O=C(Nc1ccc(N2CCOCC2)cc1)c1cc2ccccc2o1,.[12.7 µM],.,.,.,.,.
COCCNC(=O)C1C(=O)Nc2ccccc2C(=O)N1Cc1ccccc1 (stereo not drawn),/,/,.,/,.,/
